Source: PubChem
TMEM16A inh = blocks the mouse calcium-activated chloride channel TMEM16A; Q8BHY3; HEK293 TMEM16A/YFP iodide influx fluorescence, ionomycin; normalized B-score (activity score, 25-100; higher = stronger inhibition) at 10 µM; actives 1.2% (n = 310,000); AID 588511;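 active = ratio plate-corrected score three or more library SD toward inhibition, starting fluorescence score within five deviations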;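 also: score derived from kinetic fluorescence span divided by baseline fluorescence per well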
iPSC survival up = enhancers of human iPSC single-cell survival; hiPSC single-cell survival, ATPlite luminescence; 100% = ROCK inhibitor wells, 0% = DMSO; survival enhancement, % at 20 µM; actives 0.044% (n = 360,000); AID 602274; in the data active = survival enhancement above about 18%;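 also: cells exposed to compounds for 16 hours before the ATP read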
TMEM16A act = activators or potentiators of mouse TMEM16A chloride channel | B-score at 10 µM | actives 0.3% (n = 340,000) | Q8BHY3 | HEK293 TMEM16A/YFP-H148Q/I152L, iodide quench fluorescence; stronger effect = lower value;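 active = fluorescence-ratio B-score plate-corrected deviation score at least 3 library SD below zero, with starting fluorescence score within 5 deviations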;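 also: channel opened by trigger with iodide after compound preincubation; score built on the fluorescence ratio of max minus min over baseline; more negative score means more quench and so TMEM16A activation or potentiation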
ABCB6 inh MLPCN = human ABCB6 transporter inhibition; Q9NP58; K562-ABCB6 porphyrin accumulation, flow cytometry, 1 h; stronger effect = lower value; fluorescence ratio to DMSO, % at 10 µM; actives 0.19% (n = 360,000);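 active = fluorescence ratio to DMSO below 75%, the collection mean minus 3 SD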;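 also: signal is porphyrin accumulated inside mitochondria; 100% equals median channel fluorescence of DMSO control wells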
DAGLB inhibitor = blocks human DAGLB lipase activity; Q8NCG7; HEK293T DAGLB membrane lysate, EnzChek fluorogenic substrate; inhibition, % at 5.17 µM; actives 0.059% (n = 340,000); in the data active = inhibition above about 34%;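 also: 0% = enzyme with vehicle and 100% = wells lacking enzyme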
Target sequence (Q8NCG7 whole entry, looked up): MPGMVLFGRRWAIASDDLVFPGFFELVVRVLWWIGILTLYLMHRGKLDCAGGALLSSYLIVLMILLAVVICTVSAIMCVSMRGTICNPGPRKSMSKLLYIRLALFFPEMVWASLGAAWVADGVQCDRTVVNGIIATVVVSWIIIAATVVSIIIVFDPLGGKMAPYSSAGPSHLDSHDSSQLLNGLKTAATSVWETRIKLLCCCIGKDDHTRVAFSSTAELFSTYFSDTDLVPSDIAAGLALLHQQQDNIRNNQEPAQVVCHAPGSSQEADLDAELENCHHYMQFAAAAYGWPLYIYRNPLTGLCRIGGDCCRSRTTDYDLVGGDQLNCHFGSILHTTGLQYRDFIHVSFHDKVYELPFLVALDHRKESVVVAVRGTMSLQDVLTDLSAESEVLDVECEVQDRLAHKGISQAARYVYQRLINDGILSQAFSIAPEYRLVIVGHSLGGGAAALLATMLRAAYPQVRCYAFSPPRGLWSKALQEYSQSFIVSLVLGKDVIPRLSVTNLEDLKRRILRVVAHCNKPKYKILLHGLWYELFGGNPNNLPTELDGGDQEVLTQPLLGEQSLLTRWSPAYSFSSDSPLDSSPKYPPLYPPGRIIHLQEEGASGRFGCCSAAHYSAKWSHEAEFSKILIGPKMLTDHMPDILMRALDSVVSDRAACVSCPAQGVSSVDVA
ABCB6 blocker 1 = inhibitors of human ABC transporter ABCB6. 700 tested, under 10 active. shares compounds with ABCB6 inh MLPCN. ratio response (% of DMSO), % at 10 µM. K562-ABCB6 porphyrin accumulation, flow cytometry, 1 h; stronger effect = lower value;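 active = repeat-averaged ratio response below 75% of DMSO, the collection mean minus 3 SD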;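 also: median porphyrin fluorescence at 575 nm with 488 nm excitation from mitochondria; lower ratio means less porphyrin signal so ABCB6 inhibition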
* hit, by the source's call; i = inactive; / = no result given. Compounds with a hit are over-represented: about 1.5% of the library has one in this group of screens.

SMILES | TMEM16A inh | iPSC survival up | TMEM16A act | ABCB6 inh MLPCN | DAGLB inhibitor | ABCB6 blocker 1
CCOC(=O)c1sc2nc(C)cc(C)c2c1N | i | -1 | i | 94 | -1 | /
CO/N=C/c1ccc(N2CCOCC2)c([N+](=O)[O-])c1 | i | -1 | i | 97 | -4 | /
COCCNC(=O)c1cc2nc(-c3ccccc3)cc(C)n2n1 | i | -1 | i | 68* | -1 | 99
CCOC(=O)c1c(NC(=O)COC(=O)c2cccc([N+](=O)[O-])c2)sc(C(=O)N(C)C)c1C | / | 0 | / | 101 | -8 | /
O=C(NCc1ccco1)c1c2c(nc3ccccc13)CCC2 | i | -1 | i | 74* | 1 | 101
COc1ccccc1-c1cc2nc(NCCOc3ccccc3)ccn2n1 | / | 2 | / | 61* | / | 104
CC(C)(C)c1ccc(S(=O)(=O)NC(=O)C2(C)CCN2C(=O)Cc2ccc(-c3ccccc3)cc2)cc1 (stereo unspecified) | / | 1 | / | 90 | / | 98
COc1ccc(NC(=O)C2CCCN2S(=O)(=O)c2ccc(C)cc2)cc1 (stereo unspecified) | i | -3 | i | 45* | 1 | 102
CCNC(=O)C1CCCN(C(=O)c2ccc3c(c2)OCO3)CC1 (stereo unspecified) | / | 1 | / | 98 | / | /
CN(CC(=O)Nc1ccccc1Cl)C(=O)c1ccc(-c2cccc(C(F)(F)F)c2)o1 | i | -1 | i | 98 | -4 | /
COc1cc2nc(N3CCN(c4cc(C)ccc4C)CC3)nc(N)c2cc1OC | i | 0 | i | 102 | -2 | /
N#Cc1c(F)cccc1NCCCn1ccnc1 | i | 0 | i | 97 | 0 | /
CC1=C(C)N(C)[C@H](c2ccccc2Br)[C@H](O)C1=O | / | 8 | i | 103 | -3 | /
CC(=O)Nc1ccc(NC(=O)COC(=O)CCCc2c[nH]c3ccccc23)cc1 | i | 0 | i | 93 | -1 | /
C=CCNC(=O)C1CC(=O)N(c2ccc(Br)cc2)C1 (stereo unspecified) | i | -1 | i | 99 | 7 | /
Cc1ccc(-c2csc3ncnc(N4CCN(S(=O)(=O)c5cccs5)CC4)c23)cc1 | / | 0 | i | 74* | -8 | 97
Cc1c(C(=O)Nc2ccccc2F)sc2nc3n(c(=O)c12)CCC3 | i | 0 | i | 98 | 2 | 98
CCC(=O)Nc1ccc2c(c1)nc1n2CCSC1 | i | 0 | i | 70* | 2 | 99
COc1ccc(NC(=O)COC(=O)CCCC2=NS(=O)(=O)c3ccccc3N2)cc1 | i | 0 | i | 102 | 1 | 100
O=C(CN1CCN(C(C(=O)Nc2cc(C(F)(F)F)ccc2Cl)c2ccccc2)CC1)NC1CC1 (stereo unspecified) | / | 0 | i | 96 | -1 | /
O=C(O)COCC(=O)N1CCCN(c2nccc(C(F)(F)F)n2)CC1 | i | 0 | i | 50* | -2 | 102
COc1ccc(Cl)cc1CN1CCN(c2nc(C)cc(C)c2C#N)CC1 | i | 2 | i | 102 | -8 | /
O=[N+]([O-])c1ccccc1CN1CCN(Cc2ccc3ccccc3c2)CC1 | i | 0 | i | 91 | -4 | /
COc1cc(C)ccc1S(=O)(=O)NC(=O)C1(C)CCN1C(=O)Cc1ccc(C(C)(C)C)cc1 (stereo unspecified) | / | -1 | / | 99 | / | 100
CCN(C(=O)CCNC(=O)Cn1cnc2ccccc2c1=O)c1ccccc1F | i | 0 | i | 102 | -2 | /
SMILES | TMEM16A inh | iPSC survival up | TMEM16A act | ABCB6 inh MLPCN | DAGLB inhibitor | ABCB6 blocker 1
Cc1cnn(C(=O)Cn2nc(C(F)F)c(Br)c2C)c1 | / | 0 | i | 93 | -1 | /
Cc1cc([N+](=O)[O-])ccc1NC(=O)c1sc2ncn(CC(=O)N3CCOCC3)c(=O)c2c1C | i | 0 | i | 105 | -2 | /
Cc1ccccc1S(=O)(=O)N1C[C@H]2CON(C)[C@H]2C[C@H]1c1cccc(-c2ccc(C#N)cc2)c1 | / | -1 | / | 98 | -5 | /
CC1(C(=O)O)CCCN(C(=O)c2ccc3c(c2)C(C)(C)CCC3(C)C)C1 (stereo unspecified) | / | -1 | / | 96 | / | /
CCOC(=O)c1cnc(SCC(=O)Nc2ccc(N3CCOCC3)c(Cl)c2)nc1N | i | -1 | i | 93 | 1 | /
COc1cccc(NC(=O)COC(=O)CCCC2=NS(=O)(=O)c3ccccc3N2)c1 | i | 0 | i | 14* | 2 | 102
COc1ccc(NC(=O)c2cccc(S(=O)(=O)N3CCCCC3)c2)c(OC)c1 | i | 2 | i | 13* | -1 | 98
Cc1nc(N2CCN(Cc3ccc4c(c3)OCO4)CC2)nc2c1C(=O)CC(c1ccco1)C2 (stereo unspecified) | i | -2 | i | 73* | -13 | 198
Cn1nc(C(F)(F)F)c(-c2cccc(C(F)(F)F)c2)c1NC(=O)Nc1ccc(F)cc1 | i | 0 | i | 11* | / | 96
CN(C)CCCNC(=O)C(=O)NCC1OCCN1S(=O)(=O)c1cc(F)ccc1F (stereo unspecified) | i | 2 | i | 97 | 0 | /
CC(NS(=O)(=O)c1ccc(Cl)cc1)C(=O)OCC(=O)c1ccc[nH]1 (stereo unspecified) | / | 0 | i | 94 | -1 | /
CCOC(=O)C1CCN(C(=O)CCc2nnc3ccc(N4CCN(C)CC4)nn23)CC1 | i | 0 | i | 98 | 1 | 101
COc1ccc2oc(-c3ccc(NC(=O)c4ccc(N5CCOCC5)c([N+](=O)[O-])c4)cc3)nc2c1 | i | -2 | i | 60* | 1 | 98
Cc1cccc(NC(=O)C2CCN(S(=O)(=O)c3c(C)noc3/C=C/c3ccco3)CC2)n1 | i | -2 | i | 51* | -5 | 98
CCCCn1nnnc1C(c1ccccc1)N1CCN(c2ncccc2C(F)(F)F)CC1 (stereo unspecified) | / | 0 | / | 98 | / | /
Cc1ccccc1N1C(=O)[C@@H]2Cc3ccccc3CN2C1=O | i | -2 | i | 68* | -2 | 98
CCN(CC)C(=O)C1=C(C)N(CCCOC)C(=O)C(CC(=O)NCC2CCCCC2)C1 (stereo unspecified) | / | 2 | / | 95 | 0 | /
O=C(NC(=O)c1c(Cl)cccc1Cl)Nc1ccc(Oc2cccnc2)nc1 | i | 0 | i | 101 | / | /
CCOC(=O)Nc1cc(C)ccc1OC | i | 1 | i | 100 | 0 | /
CN(C)c1ccc(N=Nc2ccccc2C(=O)OCC(=O)N2CCCC2)cc1 | i | 0 | i | 100 | 27 | /
O=C(O)C1C2C=CC(C2)C1C(=O)Nc1cccc(F)c1 (stereo unspecified) | i | 1 | i | 58* | 2 | 101
